# Measured values as given in PubChem BioAssay AID1159580 (chemical genetic matrix, 2015).
# The campaign covered roughly 5,500 compounds. About 2,000 (36%) were called active. Not shown: some 18% with an inconclusive outcome. Some of the results follow. Values without a mark were called inactive. Rule as the data show it: active = normalized growth mostly below about 0.91 (no sharp cut-off); inconclusive = no clear call, values can overlap the other calls; inactive = mostly above about 0.92.
# Test: chemical genetic growth profiling, strain panel (AID 1159580);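 also: tested at 20 µM; growth read once vehicle control cultures reached saturation at 30 °C; 1 = growth at the plate median or of vehicle wells; lower values mean less growth of the strain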
# Settings: growth OD
structure (smiles),measurement,setting,value
CCN(CC)C(C)CN1c2ccccc2Sc2ccccc21 (configuration not stated),normalized growth,"S. cerevisiae deletion strains, locus YJR075W, strain HOC1, stronger effect = lower value",0.937
same,normalized growth,"S. cerevisiae deletion strains, locus YKL009W, strain mrt4, stronger effect = lower value",0.888
same,normalized growth,"S. cerevisiae deletion strains, locus YKL068W, stronger effect = lower value",0.965
same,normalized growth,"S. cerevisiae deletion strains, locus YKL085W, strain MDH1 (second series), stronger effect = lower value",0.972
same,normalized growth,"S. cerevisiae deletion strains, locus YKL085W, strain MDH1, stronger effect = lower value",0.972
same,normalized growth,"S. cerevisiae deletion strains, locus YKL160W, strain elf1, stronger effect = lower value",0.907
same,normalized growth,"S. cerevisiae deletion strains, locus YKL190W, strain CNB1, stronger effect = lower value",0.985
same,normalized growth,"S. cerevisiae deletion strains, locus YKR001C, strain vps1, stronger effect = lower value",1.02
same,normalized growth,"S. cerevisiae deletion strains, locus YKR026C, strain gcn3, stronger effect = lower value",1.01
same,normalized growth,"S. cerevisiae deletion strains, locus YKR091W, strain srl3, stronger effect = lower value",0.986
same,normalized growth,"S. cerevisiae deletion strains, locus YLL001W, strain dnm1, stronger effect = lower value",0.911
same,normalized growth,"S. cerevisiae deletion strains, locus YLL026W, stronger effect = lower value",0.962
same,normalized growth,"S. cerevisiae deletion strains, locus YLL041C, strain sdh2, stronger effect = lower value",0.981
same,normalized growth,"S. cerevisiae deletion strains, locus YLR027C, strain aat2, stronger effect = lower value",0.961
same,normalized growth,"S. cerevisiae deletion strains, locus YLR039C, strain RIC1, stronger effect = lower value",1.1
same,normalized growth,"S. cerevisiae deletion strains, locus YLR058C, strain SHM2, stronger effect = lower value",0.963
same,normalized growth,"S. cerevisiae deletion strains, locus YLR102C, strain apc9, stronger effect = lower value",0.965
same,normalized growth,"S. cerevisiae deletion strains, locus YLR113W, strain HOG1, stronger effect = lower value",1.08
same,normalized growth,"S. cerevisiae deletion strains, locus YLR221C, strain rsa3, stronger effect = lower value",0.949
same,normalized growth,"S. cerevisiae deletion strains, locus YLR258W, strain gsy2, stronger effect = lower value",0.922
same,normalized growth,"S. cerevisiae deletion strains, locus YLR262C, strain YPT6 (second series), stronger effect = lower value",1.05
same,normalized growth,"S. cerevisiae deletion strains, locus YLR262C, strain YPT6, stronger effect = lower value",1.17
same,normalized growth,"S. cerevisiae deletion strains, locus YLR268W, strain sec22, stronger effect = lower value",0.924
same,normalized growth,"S. cerevisiae deletion strains, locus YLR320W, strain mms22, stronger effect = lower value",0.875 (active)
same,normalized growth,"S. cerevisiae deletion strains, locus YLR330W, strain CHS5, stronger effect = lower value",0.975
same,normalized growth,"S. cerevisiae deletion strains, locus YLR342W, strain FKS1 (second series), stronger effect = lower value",0.895
same,normalized growth,"S. cerevisiae deletion strains, locus YLR342W, strain FKS1, stronger effect = lower value",0.879 (active)
same,normalized growth,"S. cerevisiae deletion strains, locus YLR357W, strain rsc2, stronger effect = lower value",1.01
same,normalized growth,"S. cerevisiae deletion strains, locus YLR370C, strain arc18, stronger effect = lower value",0.952
same,normalized growth,"S. cerevisiae deletion strains, locus YLR371W, strain rom2, stronger effect = lower value",0.955
same,normalized growth,"S. cerevisiae deletion strains, locus YLR384C, strain iki3, stronger effect = lower value",1
same,normalized growth,"S. cerevisiae deletion strains, locus YLR418C, strain cdc73, stronger effect = lower value",0.844
same,normalized growth,"S. cerevisiae deletion strains, locus YML016C, strain PPZ1, stronger effect = lower value",0.985
same,normalized growth,"S. cerevisiae deletion strains, locus YML032C, strain rad52, stronger effect = lower value",0.951
same,normalized growth,"S. cerevisiae deletion strains, locus YML120C, strain ndi1, stronger effect = lower value",1
same,normalized growth,"S. cerevisiae deletion strains, locus YML124C, strain tub3, stronger effect = lower value",0.964
same,normalized growth,"S. cerevisiae deletion strains, locus YMR058W, strain fet3, stronger effect = lower value",0.933
same,normalized growth,"S. cerevisiae deletion strains, locus YMR078C, strain ctf18, stronger effect = lower value",0.959
same,normalized growth,"S. cerevisiae deletion strains, locus YMR125W, strain sto1, stronger effect = lower value",1
same,normalized growth,"S. cerevisiae deletion strains, locus YMR129W, stronger effect = lower value",0.995
same,normalized growth,"S. cerevisiae deletion strains, locus YMR205C, strain PFK2, stronger effect = lower value",0.912
same,normalized growth,"S. cerevisiae deletion strains, locus YMR223W, strain ubp8, stronger effect = lower value",0.944
same,normalized growth,"S. cerevisiae deletion strains, locus YMR231W, strain pep5, stronger effect = lower value",1.01
same,normalized growth,"S. cerevisiae deletion strains, locus YMR263W, strain SAP30, stronger effect = lower value",0.952
same,normalized growth,"S. cerevisiae deletion strains, locus YMR307W, strain GAS1, stronger effect = lower value",0.902
same,normalized growth,"S. cerevisiae deletion strains, locus YNL067W, strain RPL9B, stronger effect = lower value",0.91
same,normalized growth,"S. cerevisiae deletion strains, locus YNL071W, strain lat1, stronger effect = lower value",0.99
same,normalized growth,"S. cerevisiae deletion strains, locus YNL128W, strain TEP1, stronger effect = lower value",0.987
same,normalized growth,"S. cerevisiae deletion strains, locus YNL153C, strain GIM3, stronger effect = lower value",0.963
same,normalized growth,"S. cerevisiae deletion strains, locus YNL183C, strain NPR1, stronger effect = lower value",0.961
same,normalized growth,"S. cerevisiae deletion strains, locus YNL209W, strain ssb2, stronger effect = lower value",0.891 (active)
same,normalized growth,"S. cerevisiae deletion strains, locus YNL233W, strain BNI4, stronger effect = lower value",0.948
same,normalized growth,"S. cerevisiae deletion strains, locus YNL248C, strain rpa49, stronger effect = lower value",0.954
same,normalized growth,"S. cerevisiae deletion strains, locus YNL250W, strain rad50, stronger effect = lower value",0.98
same,normalized growth,"S. cerevisiae deletion strains, locus YNL271C, strain bni1, stronger effect = lower value",0.971
same,normalized growth,"S. cerevisiae deletion strains, locus YNL298W, strain CLA4, stronger effect = lower value",0.959
same,normalized growth,"S. cerevisiae deletion strains, locus YNL307C, strain MCK1, stronger effect = lower value",0.89 (active)
same,normalized growth,"S. cerevisiae deletion strains, locus YNL322C, strain KRE1 (second series), stronger effect = lower value",0.96
same,normalized growth,"S. cerevisiae deletion strains, locus YNL322C, strain KRE1, stronger effect = lower value",0.986
same,normalized growth,"S. cerevisiae deletion strains, locus YNR049C, strain mso1, stronger effect = lower value",0.985
same,normalized growth,"S. cerevisiae deletion strains, locus YNR052C, strain pop2, stronger effect = lower value",0.967
same,normalized growth,"S. cerevisiae deletion strains, locus YOL006C, strain TOP1, stronger effect = lower value",0.458 (active)
same,normalized growth,"S. cerevisiae deletion strains, locus YOL012C, strain htz1",1
same,normalized growth,"S. cerevisiae deletion strains, locus YOL147C, strain pex11, stronger effect = lower value",0.961
same,normalized growth,"S. cerevisiae deletion strains, locus YOR001W, strain rrp6, stronger effect = lower value",0.97
same,normalized growth,"S. cerevisiae deletion strains, locus YOR061W, strain CKA2, stronger effect = lower value",0.988
same,normalized growth,"S. cerevisiae deletion strains, locus YOR069W, strain VPS5, stronger effect = lower value",0.985
same,normalized growth,"S. cerevisiae deletion strains, locus YOR070C, strain gyp1, stronger effect = lower value",0.933
same,normalized growth,"S. cerevisiae deletion strains, locus YOR080W, strain dia2, stronger effect = lower value",1
same,normalized growth,"S. cerevisiae deletion strains, locus YOR083W, strain WHI5, stronger effect = lower value",0.841 (active)
same,normalized growth,"S. cerevisiae deletion strains, locus YOR106W, strain vam3, stronger effect = lower value",0.803 (active)
same,normalized growth,"S. cerevisiae deletion strains, locus YOR136W, strain idh2, stronger effect = lower value",0.965
same,normalized growth,"S. cerevisiae deletion strains, locus YOR144C, strain elg1, stronger effect = lower value",0.955
same,normalized growth,"S. cerevisiae deletion strains, locus YOR184W, strain ser1, stronger effect = lower value",0.94
same,normalized growth,"S. cerevisiae deletion strains, locus YOR231W, strain MKK1, stronger effect = lower value",1.04
same,normalized growth,"S. cerevisiae deletion strains, locus YOR265W, strain rbl2, stronger effect = lower value",0.986
same,normalized growth,"S. cerevisiae deletion strains, locus YOR270C, strain vph1, stronger effect = lower value",0.67 (active)
same,normalized growth,"S. cerevisiae deletion strains, locus YOR290C, strain snf2, stronger effect = lower value",0.89
same,normalized growth,"S. cerevisiae deletion strains, locus YOR316C, strain cot1, stronger effect = lower value",0.942
same,normalized growth,"S. cerevisiae deletion strains, locus YPL051W, strain arl3, stronger effect = lower value",0.831 (active)
same,normalized growth,"S. cerevisiae deletion strains, locus YPL055C, strain LGE1, stronger effect = lower value",0.89
same,normalized growth,"S. cerevisiae deletion strains, locus YPL078C, strain atp4, stronger effect = lower value",0.87 (active)
same,normalized growth,"S. cerevisiae deletion strains, locus YPL106C, strain sse1, stronger effect = lower value",0.927
same,normalized growth,"S. cerevisiae deletion strains, locus YPL240C, strain hsp82, stronger effect = lower value",0.977
same,normalized growth,"S. cerevisiae deletion strains, locus YPL241C, strain CIN2, stronger effect = lower value",0.996
same,normalized growth,"S. cerevisiae deletion strains, locus YPL256C, strain CLN2, stronger effect = lower value",1.05
same,normalized growth,"S. cerevisiae deletion strains, locus YPR119W, strain clb2, stronger effect = lower value",0.954
same,normalized growth,"S. cerevisiae deletion strains, locus YPR141C, strain kar3, stronger effect = lower value",0.957
same,normalized growth,"S. cerevisiae deletion strains, locus YPR163C, strain tif3, stronger effect = lower value",0.949
same,normalized growth,"S. cerevisiae deletion strains, locus YPR167C, strain met16, stronger effect = lower value",0.936
same,normalized growth,"S. cerevisiae deletion strains, strain wtn01, stronger effect = lower value",0.957
same,normalized growth,"S. cerevisiae strains, strain wild type, stronger effect = lower value",1
